# Source: PubChem BioAssay
# HP1b chromo inh – HP1-beta chromodomain-methylated histone interaction inhibition | Potency, µM (highest dose often 114 µM), most hits filed as inhibitors | 390,000 tested, 0.56% active | AlphaScreen HP1-beta / biotin-H3K9me3 peptide binding | AID 540317; also: nearly all actives have a fitted effect of over 70% in size
#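 HP1-beta protein (50 nM final) preincubated 30 min at room temperature with biotinylated H3(1-18)K9me3 peptide (50 nM) in PBS pH 7.4, 0.01% Tween-20, then compound added for 30 min. AlphaScreen streptavidin donor/nickel chelate acceptor beads (10 ug/mL final), 30 min dark, luminescence read.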
# BAZ2B inh – inhibitors of human BAZ2B bromodomain | Q9UIF8 | AlphaScreen BAZ2B-H3K14Ac peptide displacement | Potency, µM (series often up to 114 µM), usual class: inhibitors | 360,000 tested, 4.4% active | AID 504333; also: nearly all actives have a fitted effect of over 60% in size
#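 Protein-peptide AlphaScreen: BAZ2B 50 nM, b-H3K14Ac 50 nM, 1x PBS pH 7.4 + 0.01% Tween-20. Preincubation 30 min RT; cpd 30 min RT (top 110 uM); beads 20 min RT, light-protected.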
# G9a block – G9a (human) methyltransferase inhibition; Q96KQ7; G9a H3K9 monomethylation, AlphaScreen, 2 h; Potency, µM (doses to about 102 µM), hits mostly inhibitors; 350,000 tested, 8.8% active; AID 504332; also: nearly all actives have a fitted effect of over 75% in size
#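 Chemiluminescent proximity detection of H3K9 monomethylation, read after 10 min bead incubation in the dark. Reaction: 20 nM G9a, 500 nM biotin-H3K9 peptide, 20 uM SAM cofactor, 2 h, room temperature, following 15 min enzyme-compound preincubation.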
# PLK1 PBD block – blocks phosphopeptide binding to human PLK1 polo-box domain; P53350; Plk1 PBD binding of FITC phosphopeptide, fluorescence polarization; Potency, µM, actives largely listed as inhibitors; 360,000 tested, 2.8% active; also: series mostly up to about 57 µM; nearly all actives have a fitted effect of over 65% in size
# JMJD2A Tudor inh – JMJD2A Tudor domain (human) inhibition; AlphaScreen JMJD2A-Tudor / H3K4me3 peptide binding; AID 504339; 390,000 tested, 4.4% active; O75164; Potency, µM (doses to about 114 µM), actives largely listed as inhibitors; also: nearly all actives have a fitted effect of over 50% in size
# PI5P4K alpha inh – PI5P4K alpha (human) kinase inhibition; 330,000 tested, 1.2% active; P48426; PI5P4Kalpha enzyme, ADP-Glo luminescence, 60 min; active compounds read low; AID 652105; max response, %; active = max response of -50% or lower; inconclusive = between -30% and -50%; inactive = -30% or higher; also: value at the top dose of about 77 µM
# Target sequence (P48426 whole entry, looked up): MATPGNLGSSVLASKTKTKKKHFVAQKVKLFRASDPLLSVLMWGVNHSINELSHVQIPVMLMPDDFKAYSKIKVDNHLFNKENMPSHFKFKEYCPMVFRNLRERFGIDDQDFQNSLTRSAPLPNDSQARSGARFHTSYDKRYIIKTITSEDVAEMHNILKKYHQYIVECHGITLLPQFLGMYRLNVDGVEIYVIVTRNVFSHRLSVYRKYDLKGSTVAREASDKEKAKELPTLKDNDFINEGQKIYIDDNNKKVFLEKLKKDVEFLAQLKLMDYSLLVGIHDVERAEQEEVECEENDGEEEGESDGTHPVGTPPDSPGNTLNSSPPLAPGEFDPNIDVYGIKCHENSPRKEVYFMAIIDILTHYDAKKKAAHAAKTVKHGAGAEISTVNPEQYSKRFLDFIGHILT
#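 Controls without substrate or without enzyme flank wells where PI5P4Kalpha converts substrate using 5 microM ATP (final). Incubation lasts 60 minutes at room temperature; ADP formed is read by ADP-Glo luminescence.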
# A number is an active result; n = inactive; u = inconclusive; x = no result shown; [ ] = dose if it differs, or a comment. Only some compounds are listed: those with a hit (about 12% of all), similar ones and a draw of the others. Unless noted, calls follow the shape of the dose curve; as a rule, active = well fitted curve in the direction sought with a large enough effect; inconclusive = small, poorly fitted or top-dose-only effect, or another doubt; inactive = no such curve, though single readings can be large; an effect the other way counts as inactive or inconclusive.
SMILES,HP1b chromo inh,BAZ2B inh,G9a block,PLK1 PBD block,JMJD2A Tudor inh,PI5P4K alpha inh
O=C(C1=C(O)C(=O)N(CCN2CCOCC2)C1c1ccc([N+](=O)[O-])cc1)c1cccs1 (stereo not given),n,n,u,n,45µM,n
N=C1S/C(=C\c2cccc3ccccc23)C(=O)N1c1ccc(F)cc1,n,n,n,n,n,n
CC(C)N(Cc1cc2ccccc2[nH]c1=O)C(=O)c1ccco1,n,n,50µM,n,n,n
Cc1ccc(OCC(=O)N(Cc2ccc(C)o2)C2CCS(=O)(=O)C2)cc1 (stereo not given),n,n,n,27µM,u,n
COc1cc(NC(=O)N2c3ccccc3Sc3ccccc32)cc(OC)c1,n,n,n,x,n,x
O=C(Cc1ccc(NC(=O)C2CCCN(C(=O)C3CCC3)C2)cc1)Nc1cccc(C(=O)N2CCCC2)c1 (stereo not given),n,x,x,n,n,n
CC(C)C[C@H](NC(=O)c1[nH]cnc1C(=O)N[C@@H](C)C(=O)OC(C)(C)C)C(=O)OC(C)(C)C,n,n,n[12.7 µM],n,n,n
Cc1cc(Nc2ccccc2)n(-c2nc3ccccc3[nH]2)n1,n,n,n,n,n,n
Cn1cccc1/C=C(/C#N)C(N)=S,n,u,u,n,n,n
O=C(COC(=O)c1ccc[nH]c1=O)Nc1cc(S(=O)(=O)N2CCCCC2)ccc1Cl,n,n,n,u,89µM,n
COc1ccc(OC)c(CCNC(=O)c2ccc3c(c2)N(Cc2ccc(C)cc2)CCS3)c1,n,n,u,x,u,x
Cc1cc(F)ccc1S(=O)(=O)Nc1ncnc2sccc12,n,n,n,21µM,n[11.4 µM],n
COc1ccc(C(=O)N/C(=C\c2cn(C)c3ccccc23)C(=O)NCCN2CCOCC2)cc1OC,n,u,50µM,n,n,n
O=S(=O)(NN1CCOCC1)c1ccc(Br)s1,n,n,x,2.99µM,n,n
COc1ccccc1-c1nc(N(C)C)c2ccccc2n1,x,x,n[0.501 µM],x,x,x
Cc1cc(-c2ccccc2)[nH]c(=O)c1C#N,n,n,n,n,n,n
CC(C)N(C)C1CCN(S(=O)(=O)c2ccc3[nH]c(=O)ccc3c2)CC1,n,n,n,x,n,x
OC1OC[C@@H](O)[C@H](O)[C@H]1O (stereo not given in full),x,n,n,x,x,x
O=C(Nc1nc(COc2ccccc2)cs1)C12CC3CC(CC(C3)C1)C2,n,n,44.7µM,n,n,x
CCn1cc(-c2ccccc2)c(C(=O)O)c1-c1ccc(OC)cc1,n,n,n[2.33 µM],n,n,n
Cc1ccc(CSCC(=O)NCc2ccc(F)cc2)cc1,n,n,n,n,n,n
O=C1c2cccc3cccc(c23)C(=O)N1c1ccc2ncccc2c1,n,u,25µM,n,79µM,n
Cc1ccc(NC(=O)Cc2n[nH]c(=S)n2C)cc1,n,n,u,n,8.9µM,n
Cc1ccc(NS(=O)(=O)c2cccc(C(=O)OCC(=O)NCc3ccco3)c2)cc1,n,56µM,u,n,u,u
Cc1ccc(C)n1-c1nnc(N2CCCC(C(=O)Nc3ccc(C(C)C)cc3)C2)s1 (stereo not given),n,n,n,x,n,x
SMILES,HP1b chromo inh,BAZ2B inh,G9a block,PLK1 PBD block,JMJD2A Tudor inh,PI5P4K alpha inh
CCN1C/C(=C/c2ccc(N3CCOCC3)cc2)C(=O)/C(=C/c2ccc(N3CCOCC3)cc2)C1,n,u,40µM,n,n,n
CCCCn1c(N)c(N(CC(C)C)C(=O)C2CC(=O)N(c3ccccc3C(C)CC)C2)c(=O)[nH]c1=O (stereo not given),n,n,79µM,n,n,n
Fc1ccccc1NC(=S)Nn1cnnc1,n,n,3.98µM,6.7µM,50.1µM,n
COC(=O)C1CSC(C)(C)C(=O)N1 (stereo not given),n,n,n,n,n,n
COc1ccc(Nc2nc(NCc3ccco3)nc(N/N=C/c3ccccc3F)n2)cc1,u,u,n,n,50.1µM,n
O=C(CSc1ncn(-c2ccccc2)n1)Nc1nncs1,n,n,u,n,n,n
CC(C)CNC(=O)CCCc1c[nH]c2ccccc12,n,n,n,n,n,n
CCCC(c1nnnn1C(C)(C)CC)N1CCN(C2CCCC2)CC1 (stereo not given),n,u,89µM,n,n[11.4 µM],n
Nc1ncnc2c1ncn2[C@@H]1O[C@H](C(=O)N2CCN(Cc3ccccn3)CC2)[C@@H](O)[C@H]1O,x,x,x,n,x,n
